USP30 inh: blocks human USP30 ubiquitin-rhodamine cleavage | inhibition, % at 25 µM | AID 1645860 | Q70CQ3 | purified USP30, Ub-rhodamine cleavage fluorescence | actives 5.3% (n = 47,000)
USP28 block: human USP28 deubiquitinase inhibition | AID 1645857 | actives 3% (n = 47,000) | inhibition, % at 25 µM | purified USP28, Ub-rhodamine cleavage fluorescence, 30 min | Q96RU2
OTUD3 block: inhibitors of human OTUD3 deubiquitinase; Q5T2D3; purified OTUD3, Ub-rhodamine fluorescence, 2 h; inhibition, % at 25 µM; actives 0.7% (n = 47,000); AID 1645858
Target sequence (Q5T2D3 whole entry, looked up): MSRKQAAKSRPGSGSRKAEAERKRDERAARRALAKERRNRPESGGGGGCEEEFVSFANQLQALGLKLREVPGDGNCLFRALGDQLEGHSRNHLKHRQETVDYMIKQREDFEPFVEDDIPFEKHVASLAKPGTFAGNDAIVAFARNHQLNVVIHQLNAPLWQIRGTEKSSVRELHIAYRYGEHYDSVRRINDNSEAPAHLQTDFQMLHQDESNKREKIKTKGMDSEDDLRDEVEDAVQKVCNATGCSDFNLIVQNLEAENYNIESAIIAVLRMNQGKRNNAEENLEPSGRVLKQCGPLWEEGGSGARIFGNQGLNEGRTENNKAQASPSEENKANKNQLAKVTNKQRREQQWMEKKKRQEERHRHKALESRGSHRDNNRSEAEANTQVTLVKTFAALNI
USP17 block: blocks human USP17 ubiquitin-rhodamine cleavage; A8MUK1; purified USP17, Ub-rhodamine cleavage fluorescence, 3 h; inhibition, % at 50 µM; actives 6.5% (n = 47,000); AID 1645855
* = called active by the depositor; i = inactive; . = no result shown. Only some compounds are listed: those with a hit (about 11% of all), similar ones and a draw of the others. No stated cut-off is given here; in the data, active means inhibition above about 30%; inactive means the rest.

SMILES	USP30 inh	USP28 block	OTUD3 block	USP17 block
COc1ccc(NC(=O)c2cc(-c3ccco3)on2)c(OC)c1	-150	-47	-44	-54
O=C(NCc1ccccc1)c1ccc(-c2ccc(N3CCCC3)nn2)cc1	-29	-2	-6	66*
O=S(c1ccc2ccccc2c1)c1cnns1 (centres undefined)	25	14	34*	-8
Cc1n[nH]c(C)c1CC(=O)NCc1nnc(-c2nccc3ccccc23)o1	34*	13	10	40*
O=C(Nc1ccc(S(=O)(=O)N2CCCCC2c2cccnc2)cc1)c1ccc2c(c1)OCO2 (centres undefined)	44*	41*	10	30
CCc1ccc(NC(=O)C(C)OC(=O)/C=C/c2ccc(S(=O)(=O)Nc3cccc(S(N)(=O)=O)c3)cc2)cc1 (centres undefined)	15	27	16	33*
CC(=O)N1CCC(NC2(Cc3cc(-c4ccc(F)cc4)on3)COC2)CC1	-37	-4	-5	-16
Cc1cccc(OCC(=O)Nc2cc(F)c3nc(N4CCOCC4)ccc3c2)c1	-139	-51	-53	-12
O=S(=O)(Cc1nc(-c2ccc3c(c2)OCO3)no1)c1ccc(F)cc1	-208	-41	-40	-70
Clc1ccc(Cn2c(C3CCCO3)nc3ccccc32)cc1 (centres undefined)	14	14	-1	.
CC(Sc1nnc(-c2ccccc2F)n1CCc1ccccc1)C(=O)N(C)c1ccccc1 (centres undefined)	16	8	0	5
CCc1nc2c(NS(=O)(=O)c3ccc(F)cc3)cccn2n1	-167	-54	-40	-41
COc1ccc(Cl)cc1-n1nnc(C(=O)N2CCc3ccccc3C2)c1C	83*	33*	15	.
Cc1cc(NC(=O)/C=C/c2ccccc2)c2ccccc2n1	-53	-11	-17	-23
O=C1Nc2c(Cl)cc(Cl)cc2C1(O)c1sc(NC2CCCCC2)nc1-c1ccccc1 (centres undefined)	8	8	6	66*
CC1Cc2ccccc2N1C(=O)Cn1c(=O)cc(O)c2ccccc21 (centres undefined)	2	57*	-6	-7
CCOc1ccc(C(=O)Nc2cc(N3CCCS3(=O)=O)ccc2C)cc1	24	9	7	8
CCOC(=O)N1CCN(C(=O)CNC(=O)c2cc3cc(OC)ccc3n2C)CC1	0	-6	-2	0
COc1ccccc1N1CCN(C(=O)/C=C/c2ccc(OCc3ccc(Cl)cc3Cl)cc2)CC1	31*	5	4	6
O=c1[nH]c2ccc(S(=O)(=O)Nc3ccc(O)c4ccccc34)cc2[nH]1	-10	27	63*	63*
O=C(CNC(=O)c1cc2ccccc2[nH]1)Nc1ccc2c(c1)OCCO2	25	18	0	51*
Cc1ccc(Cn2nnc3c(=O)[nH]c(C4CCN(C(=O)Cc5ccccc5)CC4)nc32)cc1	4	7	-7	3
O=C(Nc1cccnc1)NC1CCCCC1	-16	0	-1	-13
COc1ccc(C2NC3=NCN(CC4CCCO4)CN3c3nc4ccccc4n32)cc1 (centres undefined)	-4	-13	-11	.
COCCC(=O)N[C@H]1C[C@H]2CN(Cc3ccccc3)c3ccccc3CN2C1	i	-206	-205	-178
SMILES	USP30 inh	USP28 block	OTUD3 block	USP17 block
Cc1ccc(-c2nc3c(c(=O)c4ccccc4n3C)c(=O)n2-c2ccc(F)cc2)cc1	7	-2	-5	43*
Cc1ccc(S(=O)(=O)N(CC(=O)Nc2ccc(C)c(C)c2)C2CCCCC2)cc1	11	-1	-2	-5
COc1ccccc1NC(=O)N(CCc1ccccc1)Cc1cc2ccc(C)c(C)c2[nH]c1=O	-70	-3	-7	2
Cc1cc(C2CCCN2C(=O)c2cc(-c3ccccc3Cl)on2)on1 (centres undefined)	0	4	3	6
Cc1ccc(CN2CCCn3nc(C(=O)NCc4cccs4)cc3C2=O)cc1	-21	22	-7	-2
CC(C)c1cc(C(=O)N2CCN(C(=O)c3ccco3)CC2)c2cnn(C(C)C)c2n1	-13	-8	-1	-8
Cc1c(C(=O)NCc2ccccc2Br)cc(-c2ccccc2)n1C	32*	22	24	20
COc1cc(C(=O)N(Cc2ccccc2)c2nc3ccccc3s2)cc(OC)c1OC	-10	6	-6	-1
Cc1cnc(C(=O)N2CCC[C@@H]3NC(=O)c4ccccc4OCC/C=C/C[C@@H]32)cn1	-15	45*	9	0
CN(C)S(=O)(=O)c1cccc(C(=O)N(CCc2ccccc2)c2nc3ccccc3s2)c1	-14	-5	-6	-5
CCCn1nnc(NCc2ccccc2OCc2ccc(Cl)cc2)n1	15	15	19	7
COc1ccc(/C(C#N)=C/c2cn[nH]c2)cc1	2	4	6	-21
O=C(CCC(=O)N1CCC(C(=O)N2CCCCC2)CC1)Nc1ccc(Oc2ccccc2)cc1	11	6	-4	7
O=C1COc2ccc(C(=O)CSc3nnc(-c4cccc(S(=O)(=O)N5CCOCC5)c4)n3-c3cccc(C(F)(F)F)c3)cc2N1	11	5	-8	0
COc1cc(NC(=O)C(C)(C(F)(F)F)C(F)(F)F)cc(OC)c1OC	-36	-18	-18	-10
CCN(Cc1ccc2c(c1)OCCO2)C(=O)c1c(F)cccc1F	-11	0	-5	-3
O=C1CC(NS(=O)(=O)c2ccc3ccccc3c2)CN1c1cccc(F)c1 (centres undefined)	23	12	6	55*
COCCCn1cnc2c([nH]c3ccc(Br)cc32)c1=O	.	.	4	65*
CC(C)(C)c1ccc(CN2CCN(c3ccc4c(c3)CCC4)C2=O)cc1	27	13	27	16
Cc1ccc2[nH]c3c(=O)n(CCC4=CCCCC4)cnc3c2c1	10	5	10	15
Fc1cccc(CNc2cc(-n3ccnc3)ncn2)c1	15	32*	5	4
CC(C)(C)OC(=O)N1CCN(C(=O)Cn2c(=O)nc(-c3ccccc3)c3ccccc32)CC1	59*	7	7	33*
CC(=O)c1ccc(NC(=O)C[n+]2cc(-c3ccc(Cl)cc3)n3c2CCC3)cc1	19	23	21	67*
CCOc1ccc2nc(SCc3cn4cc(Cl)ccc4n3)[nH]c2c1	21	41*	2	9
Cc1ccc(NC(=O)CNC(=O)c2cc3ccccc3o2)cc1	-15	-9	-2	55*
CC(C)c1ccc(N2CCN(Cc3ccc(F)cc3)C2=O)cc1	3	31*	7	7
Cc1ccc(NC(=O)C2C3C=CC4(O3)C2C(=O)N(C2CCCCCC2)C4C(=O)NC2CCCCC2)cc1Cl (centres undefined)	2	-3	0	49*
CCCc1nc2sc3c(NC4CCCCC4)ncnc3c2c2c1CCC2	23	75*	5	12
COc1ccc(CCNC(=O)CN(c2cc(C)cc(C)c2)S(=O)(=O)c2c(C)noc2C)cc1OC	47*	-10	-3	0

Source: PubChem
